Measured values as given in PubChem BioAssay (NCI).
The panel holds about 83,000 compounds, 20% with a hit somewhere; the sample as a whole holds those more often.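 48-hour exposure, single concentration, 96-well plates; percent growth endpoint where 0 means no net growth. Active: below 10.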 Unmarked numbers belong to inactive results. Active and inactive are the calls of the source.

Test system: SF-539 CNS
Assay: NCI-60 one-dose screen, 48 h (100 = growth as untreated, 0 = no growth, -100 = all killed)
Conditions: 10 µM unless noted

| Compound | growth |
| --- | --- |
| COC(=O)[C@H](Cc1ccccc1)NC(=O)c1csc([C@@H](C[C@H](C(C)C)N(C)C(=O)[C@@H](NC(=O)[C@H]2CCCN2C)C2CC2)OC(C)=O)n1 | -24.9% (active) |
| c1cc2c(c3c1CCNC3)OCO2 | 105% |
| Fc1ccc2c(c1)c(-c1nc(-c3c[nH]c4ncccc34)cs1)cn2CCCCN1CCCCC1 | -82.4% (active) |
| O=C(Nc1ccncc1F)c1cn(CC2CC2)c2ccccc12 | 110% |
| COP(=S)(N1CC1)N1CC1 | 94.3% |
| C/C=C(\C)C(=O)O[C@@H]1C(O)[C@H]2OC(COC(=O)CCC(=O)CCCCCC[C@H](CCCCC)O[C@@H]3OC(C)[C@H](OC(C)=O)C(O)[C@H]3O2)[C@H]1OC(=O)/C=C/c1ccccc1 (some centres undefined) | -9.75% (active) |
| CCc1ccccc1[C@@H]1C[C@]2(C)CCO[C@@H]2OO1 | 111% |
| CC(=O)O[C@H](C[C@H](C(C)C)N(C)C(=O)[C@@H](NC(=O)[C@H]1CCCCN1C)C(C)(C)C)c1nc(C(=O)N[C@@H](Cc2ccccc2)C[C@H](C)C(=O)O)cs1 | -10.9% (active) |
| COc1ccc(C(=O)c2cc(OC)c(OC)c(OC)c2)cc1OC(C)=O | 6.23% (active) |
| COc1ccc(N(CC(=O)NCCC[Te]c2ccccc2)C(=O)CNC(=O)OC(C)(C)C)cc1 | -9.65% (active) |
| COC(=O)[C@@H](C)C[C@H](Cc1ccccc1)NC(=O)c1csc([C@@H](C[C@H](C(C)C)N(C)C(=O)[C@@H](NC(=O)[C@H]2CCCCN2C)C(C)C)OC(C)=O)n1 | -23% (active) |
| CC[C@H](C)[C@@H]1OC(=O)C(C)(C)[C@H](O)[C@H](Cc2ccccc2)OC(=O)[C@H](C(C)C)OC(=O)[C@@H](NC(=O)c2cccc(NC=O)c2O)[C@@H](C)OC1=O | 52.8% |
| NC(=O)CNc1ccc([As]=[As]c2ccc(NCC(N)=O)cc2)cc1 (centres undefined) | 0.244% (active) |
| Fc1ccc2c(c1)c(-c1nc(-c3c[nH]c4ncccc34)cs1)cn2CCN1CCOCC1 | 55.1% |
| O=C([O][Hg][CH2]C1COCC([CH2][Hg][O]C(=O)c2ccccc2)O1)c1ccccc1 (centres undefined) | 113% |
| O=[N+]([O-])CC(c1ccccc1Cl)c1c(-c2ccccc2)[nH]c2ccccc12 (centres undefined) | 27.2% |
| CCn1c2ccccc2c2cc(C(=O)c3cccc4c3CCCN4)ccc21 | 111% |

| Compound | growth |
| --- | --- |
| COc1ccc(/C(C)=C(\c2ccc(OCCN3CCOCC3)cc2)c2ccc(OC(=O)Cc3ccccc3)cc2)cc1 | 112% |
| Cc1cc(N(CCCl)CCCl)ccc1C=Nc1ccc(-c2csc(Cc3ccccc3)n2)cc1 | 49.3% |
| Cc1ccc2c(C(C[N+](=O)[O-])c3cccs3)c(-c3ccccc3)[nH]c2c1 (centres undefined) | 6.62% (active) |
| O=C(CC1(O)C(=O)N(Cc2ccccc2)c2ccc(Cl)cc21)c1ccc(C(=O)NCC2CCC3(CC2)OOC2(CCCCC2)OO3)cc1 (centres undefined) | -81.1% (active) |
| CCOC(=O)CCC(NC(=O)C(Cc1ccc(N(CCCl)CCCl)cc1)NC=O)C(=O)OCC (centres undefined) | -61.7% (active) |
| COC(=O)[C@@H](C)C[C@H](Cc1ccccc1)NC(=O)c1csc([C@@H](C[C@H](C(C)C)N(C)C(=O)[C@@H](NC(=O)C23CC(NC(C)=O)(C2)C3)C2CC2)OC(C)=O)n1 | 42.4% |
| COC(=O)[C@]12CCC(C)(C)C[C@H]1[C@H]1C(=O)C[C@@H]3[C@@]4(C)C[C@@]5(CC(C)(C)[C@@H]4CC[C@@]3(C)[C@]1(C)CC2)OO[C@@](C)(C(F)(F)F)O5 | 101% |
| CNC(=O)Oc1ccc(N(C)C)cc1C(C)C | 89.7% |
| COc1ccc(/C=C\c2cc(OC)c(OC)c(OC)c2)cc1OCC(=O)Nc1nc2ccc(C(F)(F)F)cc2s1 | -18.6% (active) |
| O=C(CC1(O)C(=O)N(Cc2ccccc2)c2ccc(F)cc21)c1ccc(C(=O)NCC2CCC3(CC2)OOC2(CCCCC2)OO3)cc1 (centres undefined) | -84.8% (active) |
| c1cnc2[nH]cc(-c3csc(-c4cn(CCCCN5CCCCC5)c5ccccc45)n3)c2c1 | 86.5% |
| COc1ccc(NC([Se])=NC23CC4CC(CC(C4)C2)C3)cc1 | -6.89% (active) |
| Clc1cccc(Cl)c1Cl | 100% |
| C[C@]12CCc3sc(-c4ccccc4O)nc3C1=CC[C@@H]1[C@@H]2CC[C@]2(C)C(=O)CC[C@@H]12 | 105% |
| O=C(CC1(O)C(=O)Nc2ccccc21)c1ccc(C(=O)NCC2CCC3(CC2)OOC2(CCCCC2)OO3)cc1 (centres undefined) | 81% |
| CCCOC(=O)N[C@H]1CCc2c(Br)c(OC)c(OC)c(OC)c2-c2ccc(SC)c(=O)cc21 | 0.697% (active) |
| Cc1cc(C)c(CBr)c(C)c1 | 93.5% |
